# Test results: PubChem BioAssay (NCI)
# The panel holds about 83,000 compounds, 20% with a hit somewhere; the sample as a whole holds those more often.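 Percent growth is the endpoint: 0 to 100 indicates growth inhibition (40 means 60% inhibition), 0 means no net growth, and negative values indicate cell death.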 A number with no mark means an inactive call. Activity calls are given as the source filed them. The calls were made as follows: active = growth percent below 10; inactive = the rest.
# System: RXF 393 renal
# Experiment: NCI-60 one-dose screen, 48 h (100 = growth as untreated, 0 = no growth, -100 = all killed)
# Conditions: 10 µM unless noted
row,Compound,growth
1,O=C(CSc1nc2ccccc2c(=O)[nH]1)NCCN1CCCCC1,115%
2,C#CCOc1cc(N(CC)CC)ccc1C(C(=O)NC(C)(C)C)N(C(=O)C1CCc2cc(F)ccc2O1)c1ccc(F)c(Cl)c1 (centres undefined),59.3%
3,O=c1oc2ccccc2cc1-c1csc(N2N=C(c3ccccc3)CC2c2ccc(N3CCOCC3)cc2)n1 (centres undefined),112%
4,Cn1cc(-c2cc(N)n3nc(-c4cn(C)c5ncccc45)cc3n2)c2cccnc21,58.8%
5,COc1ccc(-c2ccnc(SCc3cc4cc(OC)ccc4[nH]c3=O)n2)cc1,7.02% (active)
6,CCOc1ccc(-c2c(C#N)c(-c3ccc(Cl)cc3)nc3n[nH]c(-c4ccc(Cl)cc4)c23)cc1OC,47.4%
7,CN(C)c1ccnc(NCCCSC(c2ccccc2)(c2ccccc2)c2ccccc2)c1,6.09% (active)
8,O=C(Cn1c(/C=C/c2ccccc2)nc2ccccc2c1=O)Nc1ccccc1,8.81% (active)
9,O=C(O)c1cccc(-c2ccc(/C=N/NC(=O)c3[nH]c4ccc(Br)cc4c3-c3ccccc3)s2)c1,-2.3% (active)
10,C#CCOc1cc(N(CC)CC)ccc1C(C(=O)NC(C)(C)C)N(C(=O)C1CCc2cc(F)ccc2O1)c1cc(C)cc(C)c1 (centres undefined),42.9%
11,COc1cc2c(c(OC)c1OC)C(=O)CC(c1cccc(NC(=O)c3cc(NC(=O)[C@@H](N)CO)ccc3C)c1)O2 (some centres undefined),119%
12,C#CCOc1ccc(/C=N/Nc2nc(-c3ccc(F)cc3)cs2)cc1OC,24%
13,Cc1cc2c(cc1Cl)C(=O)/C(=C/c1ccc(F)cc1)O2,95.7%
14,Cn1cc(-c2cc3nc(-c4cn(C)c5ncccc45)cc(N)n3n2)c2cc(Cl)ccc21,-84.2% (active)
15,COc1ccc2[nH]cc(-c3cc(N)n4nc(-c5cn(C)c6ccccc56)cc4n3)c2c1,-83.9% (active)
16,COc1ccc(Cc2nn(CC(=O)N/N=C/c3ccc(F)cc3)c(=O)c3c(C)noc23)cc1,-26% (active)
17,Cc1ccc(NCC(=O)Cn2cc(COc3ccc(C=Nc4cnc5ccccc5c4)cc3)nn2)cc1,125%
18,Cc1cccc(NC(=O)CN2CCN(c3ncnc4c3cnn4-c3ccccc3)CC2)c1,90%
19,Cn1cc(-c2nc(N)nnc2-c2c[nH]c3ccc(F)cc23)c2cc(Br)cnc21,-4.53% (active)
20,COc1ccc2[nH]cc(-c3nnc(N)nc3-c3cn(C)c4ncc(Br)cc34)c2c1,27.1%
21,COc1ccc(NC(=O)[C@H](C)N)cc1C(=O)Nc1cccc(C2CC(=O)c3c(cc(OC)c(OC)c3OC)O2)c1 (some centres undefined),92.8%
22,CC1(C)CC[C@]2(C(=O)O)CC[C@]3(C)C(=CCC4[C@@]5(C)C[C@@H](O)[C@@H]6OC(c7ccco7)OC[C@@]6(C)C5CC[C@]43C)C2C1 (some centres undefined),32.4%
23,COc1ccc2c(c1)c(/C=N/Nc1ccc3ccccc3n1)cn2C,33.4%
24,Cc1ccc(S(=O)(=O)c2nc(S(=O)(=O)c3ccc(C)cc3)c(N3CCN(C)CC3)s2)cc1,30.3%
25,COc1cc2c(c(OC)c1OC)C(=O)CC(c1cccc(NC(=O)c3cc(NC(=O)[C@H](C)N)ccc3Cl)c1)O2 (some centres undefined),32.1%
26,Cc1ccc(C(=O)C(c2c[nH]c3ccccc23)c2c[nH]c3ccccc23)cc1,34%

# System: SF-268 CNS
# Experiment: as above
# Conditions: 10 µM unless noted
row,Compound,growth
1,O=C(c1ccccc1)c1ccc2nc(-c3ccc(F)cc3)[nH]c2c1,47.7%
2,CC1(C)CC[C@]2(C(=O)O)CC[C@]3(C)C(=CCC4[C@@]5(C)C[C@@H](O)[C@@H]6OC(c7ccc(F)cc7)OC[C@@]6(C)C5CC[C@]43C)C2C1 (some centres undefined),41.3%
3,N/C(=N\c1nc2ccccc2s1)NC(=O)Nc1ccc(Cl)cc1Cl,-2.76% (active)
4,CCCCSc1nc(Nc2ccc(S(N)(=O)=O)cc2)c(C#N)c(-c2cc(OC)c(OC)c(OC)c2)n1,60.7%
5,O=C(COc1ccc2c(c1)CCCC(=O)N2)NCc1ccccc1,97.5%
6,Nc1nc(-c2ccccc2)c(N=Nc2ccc([N+](=O)[O-])cc2Cl)s1,90.2%
7,CC1(C)CC[C@]2(C(=O)O)CC[C@]3(C)C(=CCC4[C@@]5(C)C[C@@H](O)[C@@H]6OC(c7cccc(Br)c7)OC[C@@]6(C)C5CC[C@]43C)C2C1 (some centres undefined),47.5%
8,C#CCOc1ccc(/C=N/Nc2nc(-c3cc4cc(OC)ccc4oc3=O)cs2)cc1OC,57.2%
9,N#Cc1c(NCc2ccccc2)n[nH]c1Nc1ccccc1,54.8%
10,COc1cc2oc(-c3cccc(C(=O)Nc4ccc(Cl)cc4)c3)cc(=O)c2c(OCC(=O)N[C@@H](Cc2ccccc2)C(=O)O)c1OC,110%
11,Cn1cc(-c2cc3nc(-c4c[nH]c5ccc(Cl)cc45)cc(N)n3n2)c2ccccc21,-44.9% (active)
12,C#C[C@]1(O)CC[C@H]2[C@@H]3CC=C4c5sc(-c6ccc([N+](=O)[O-])cc6)nc5CC[C@]4(C)[C@H]3CC[C@@]21C,44.5%
13,O=C(CSc1nc2ccccc2c(=O)[nH]1)NCCN1CCCCC1,92.9%
14,C#CCOc1cc(N(CC)CC)ccc1C(C(=O)NC(C)(C)C)N(C(=O)C1CCc2cc(F)ccc2O1)c1ccc(F)c(Cl)c1 (centres undefined),49.8%
15,O=c1oc2ccccc2cc1-c1csc(N2N=C(c3ccccc3)CC2c2ccc(N3CCOCC3)cc2)n1 (centres undefined),127%
16,Cn1cc(-c2cc(N)n3nc(-c4cn(C)c5ncccc45)cc3n2)c2cccnc21,92.7%
17,COc1ccc(-c2ccnc(SCc3cc4cc(OC)ccc4[nH]c3=O)n2)cc1,36.6%
18,CCOc1ccc(-c2c(C#N)c(-c3ccc(Cl)cc3)nc3n[nH]c(-c4ccc(Cl)cc4)c23)cc1OC,72.9%
19,CN(C)c1ccnc(NCCCSC(c2ccccc2)(c2ccccc2)c2ccccc2)c1,78.8%

row,Compound,growth
1,O=C(Cn1c(/C=C/c2ccccc2)nc2ccccc2c1=O)Nc1ccccc1,91.4%
2,O=C(O)c1cccc(-c2ccc(/C=N/NC(=O)c3[nH]c4ccc(Br)cc4c3-c3ccccc3)s2)c1,39%
3,C#CCOc1cc(N(CC)CC)ccc1C(C(=O)NC(C)(C)C)N(C(=O)C1CCc2cc(F)ccc2O1)c1cc(C)cc(C)c1 (centres undefined),38.2%
4,COc1cc2c(c(OC)c1OC)C(=O)CC(c1cccc(NC(=O)c3cc(NC(=O)[C@@H](N)CO)ccc3C)c1)O2 (some centres undefined),111%
5,C#CCOc1ccc(/C=N/Nc2nc(-c3ccc(F)cc3)cs2)cc1OC,84.8%
6,Cc1cc2c(cc1Cl)C(=O)/C(=C/c1ccc(F)cc1)O2,117%
7,Cn1cc(-c2cc3nc(-c4cn(C)c5ncccc45)cc(N)n3n2)c2cc(Cl)ccc21,-45% (active)
8,COc1ccc2[nH]cc(-c3cc(N)n4nc(-c5cn(C)c6ccccc56)cc4n3)c2c1,-11.7% (active)
9,COc1ccc(Cc2nn(CC(=O)N/N=C/c3ccc(F)cc3)c(=O)c3c(C)noc23)cc1,46.7%
10,Cc1ccc(NCC(=O)Cn2cc(COc3ccc(C=Nc4cnc5ccccc5c4)cc3)nn2)cc1,123%
11,Cc1cccc(NC(=O)CN2CCN(c3ncnc4c3cnn4-c3ccccc3)CC2)c1,88.4%
12,Cn1cc(-c2nc(N)nnc2-c2c[nH]c3ccc(F)cc23)c2cc(Br)cnc21,4.51% (active)
13,COc1ccc2[nH]cc(-c3nnc(N)nc3-c3cn(C)c4ncc(Br)cc34)c2c1,81.4%
14,COc1ccc(NC(=O)[C@H](C)N)cc1C(=O)Nc1cccc(C2CC(=O)c3c(cc(OC)c(OC)c3OC)O2)c1 (some centres undefined),81.5%
15,CC1(C)CC[C@]2(C(=O)O)CC[C@]3(C)C(=CCC4[C@@]5(C)C[C@@H](O)[C@@H]6OC(c7ccco7)OC[C@@]6(C)C5CC[C@]43C)C2C1 (some centres undefined),31.9%
16,COc1ccc2c(c1)c(/C=N/Nc1ccc3ccccc3n1)cn2C,37.2%
17,Cc1ccc(S(=O)(=O)c2nc(S(=O)(=O)c3ccc(C)cc3)c(N3CCN(C)CC3)s2)cc1,78.7%
18,COc1cc2c(c(OC)c1OC)C(=O)CC(c1cccc(NC(=O)c3cc(NC(=O)[C@H](C)N)ccc3Cl)c1)O2 (some centres undefined),50.5%
19,Cc1ccc(C(=O)C(c2c[nH]c3ccccc23)c2c[nH]c3ccccc23)cc1,51.5%
